# Results: the supplement of paper PMC12494721
# Counter-ions that a name gives are not always drawn.
# Assays:
# Details in all cases: incubation time: 27 h, anaerobic, 37 °C;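 for the amine columns active = adjusted P below 0.05 in both replicates with a change the same way and a mean fold change under 0.8 or over 1.25; inactive = the rest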
# [1] = system: Clostridium sporogenes DSM 1664; experiment: growth (OD595) fold change vs plate DMSO controls (fold change (ratio)); higher = more growth
# Summary of the method: (§1)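 The reported measure is growth: the fold change against the median of DMSO controls on the plate. Absorbance at 595 nm from anaerobic 96-well mGAM cultures grown for 27 h at 37 °C was blank-subtracted, corrected for background with 20 µM compound solutions in water, and converted to OD with a calibration factor of 5. Fold changes above 1.5 appear as NA, and values are the mean of 2 biological replicates.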
# Escherichia coli IAI1 [2] = experiment: as above
# Summary of the method: as §1
# [3] = system: Klebsiella aerogenes DSM 30053; experiment: as above
# Summary of the method: as §1
# [4] = system: Ruminococcus gnavus DSM 108212; experiment: as above
# Summary of the method: as §1
# [5] = system: Klebsiella aerogenes DSM 30053; experiment: fold change of Histamine concentration vs plate DMSO controls (fold change (ratio)); higher = more amine produced, active = hit call of the paper (significant change in both replicates, either direction)
# Summary of the method: (§2)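 Each value is the fold change relative to DMSO-only wells on the same plate. Four gut bacterial strains were grown anaerobically in mGAM at 37 °C for 27 h in 80 µL wells, starting at OD 0.1 before a 1:1 dilution, with compounds at 20 µM final (sweeteners 50 µM). Whole cultures were extracted with cold acetonitrile/methanol containing 0.1% formic acid, centrifuged, and amines were quantified by LC–triple-quadrupole MS (dynamic MRM) against external calibration curves with within-batch drift correction. Values are means of 2 biological replicates.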
# [6] = system: Clostridium sporogenes DSM 1664; experiment: fold change of Tryptamine concentration vs plate DMSO controls (fold change (ratio)); higher = more amine produced, active = hit call of the paper (significant change in both replicates, either direction)
# Summary of the method: as §2
# [7] = system: Ruminococcus gnavus DSM 108212; experiment: as above
# Summary of the method: as §2
# Escherichia coli IAI1 [8] = experiment: fold change of Putrescine concentration vs plate DMSO controls (fold change (ratio)); higher = more amine produced, active = hit call of the paper (significant change in both replicates, either direction)
# Summary of the method: as §2
# [9] = system: Klebsiella aerogenes DSM 30053; experiment: as above
# Summary of the method: as §2
# Escherichia coli IAI1 [10] = experiment: fold change of Cadaverine concentration vs plate DMSO controls (fold change (ratio)); higher = more amine produced, active = hit call of the paper (significant change in both replicates, either direction)
# Summary of the method: as §2
# [11] = system: Klebsiella aerogenes DSM 30053; experiment: as above
# Summary of the method: as §2
# [12] = system: Ruminococcus gnavus DSM 108212; experiment: fold change of 2-Phenylethylamine concentration vs plate DMSO controls (fold change (ratio)); higher = more amine produced, active = hit call of the paper (significant change in both replicates, either direction)
# Summary of the method: as §2
SMILES,growth [1],growth (Escherichia coli IAI1 [2]),growth [3],growth [4],fold change of Histamine concentration [5],fold change of Tryptamine concentration [6],fold change of Tryptamine concentration [7],fold change of Putrescine concentration (Escherichia coli IAI1 [8]),fold change of Putrescine concentration [9],fold change of Cadaverine concentration (Escherichia coli IAI1 [10]),fold change of Cadaverine concentration [11],fold change of 2-Phenylethylamine concentration [12]
CC(C)(C)NC(=O)[C@@H]1C[C@@H]2CCCC[C@@H]2CN1C[C@@H](O)[C@H](Cc1ccccc1)NC(=O)[C@H](CC(N)=O)NC(=O)c1ccc2ccccc2n1 [Saquinavir mesylate] (20 µM),0.98,1.1,1.03,1.12,0.937 (inactive),0.966 (inactive),0.979 (inactive),1.24 (inactive),0.993 (inactive),0.944 (inactive),1.01 (inactive),1.03 (inactive)
Nc1nc(/C(=C/CC(=O)O)C(=O)N[C@@H]2C(=O)N3C(C(=O)O)=CCS[C@H]23)cs1 [Ceftibuten] (20 µM),0.5,1.06,1.14,1.27,0.885 (inactive),1.02 (inactive),1.04 (inactive),0.79 (inactive),1.04 (inactive),0.942 (inactive),1.07 (inactive),1.06 (inactive)
CC(=O)Oc1cccc2c1C(=O)c1c(OC(C)=O)cc(C(=O)O)cc1C2=O [Diacerein] (20 µM),0.926,0.994,0.96,0.904,0.952 (inactive),1.02 (inactive),0.905 (inactive),1.08 (inactive),0.956 (inactive),1.02 (inactive),1 (inactive),0.916 (inactive)
CCC1(c2ccccc2)C(=O)NCNC1=O [Primidone] (20 µM),0.938,0.953,0.991,1.01,1.09 (inactive),0.973 (inactive),1.02 (inactive),0.982 (inactive),1.03 (inactive),0.999 (inactive),0.981 (inactive),1.03 (inactive)
OCC(CO)N[C@H]1C[C@](O)(CO)[C@@H](O)[C@H](O)[C@H]1O [Voglibose] (20 µM),1.03,1.05,1.03,1.17,1.02 (inactive),1.06 (inactive),1.06 (inactive),0.984 (inactive),0.99 (inactive),0.917 (inactive),1.01 (inactive),1.09 (inactive)
CC(CN1c2ccccc2Sc2ccccc21)N(C)C (stereo not drawn) [Promethazine hydrochloride] (20 µM),0.924,0.819,1.04,0.948,0.964 (inactive),0.997 (inactive),1.01 (inactive),0.858 (inactive),0.972 (inactive),1.05 (inactive),1.02 (inactive),1.06 (inactive)
Clc1ccc(COC(Cn2ccnc2)c2ccc(Cl)cc2Cl)c(Cl)c1 (stereo not drawn) [Miconazole] (20 µM),1.25,1.18,1.01,0.232,0.926 (inactive),0.725 (active),0.257 (active),1.2 (inactive),0.99 (inactive),0.974 (inactive),1.01 (inactive),0.277 (active)
CC1=Nc2ccc(Cl)cc2S(=O)(=O)N1 [Diazoxide] (20 µM),1.06,1.01,0.986,1.21,1.1 (inactive),1.09 (inactive),1.16 (inactive),0.991 (inactive),1.06 (inactive),0.943 (inactive),1.1 (inactive),1.35 (active)
N#C/C(=C1/SCC(c2ccccc2Cl)S1)n1ccnc1 (stereo not drawn) [Lanoconazole] (20 µM),0.991,0.983,1,1.1,0.945 (inactive),0.98 (inactive),0.982 (inactive),1.04 (inactive),1.01 (inactive),1.01 (inactive),1 (inactive),0.949 (inactive)
COCC(=O)O[C@]1(CCN(C)CCCc2nc3ccccc3[nH]2)CCc2cc(F)ccc2[C@@H]1C(C)C [Mibefradil hydrochloride] (20 µM),1.05,0.996,1,0.967,0.954 (inactive),0.999 (inactive),0.925 (inactive),1.02 (inactive),1.01 (inactive),1.02 (inactive),1 (inactive),0.908 (inactive)
Cc1onc(-c2ccccc2Cl)c1C(=O)N[C@@H]1C(=O)N2[C@@H]1SC(C)(C)[C@@H]2C(=O)O [Cloxacillin sodium salt] (20 µM),0,1.02,1.08,0.171,0.987 (inactive),0.0211 (active),0.0749 (active),0.997 (inactive),1.02 (inactive),0.999 (inactive),1.02 (inactive),0.0503 (active)
CC(=O)c1cc2cccc(OCC(O)CNC(C)C)c2o1 (stereo not drawn) [Befunolol] (20 µM),0.992,1.1,0.953,0.98,1.07 (inactive),1.06 (inactive),1.02 (inactive),1.06 (inactive),0.972 (inactive),0.997 (inactive),0.995 (inactive),1.06 (inactive)
O=c1oc2ccccc2c(O)c1Cc1c(O)c2ccccc2oc1=O [Dicumarol] (20 µM),0.886,0.961,1.04,0.883,1 (inactive),0.989 (inactive),0.949 (inactive),0.993 (inactive),1 (inactive),1.01 (inactive),1.01 (inactive),1.02 (inactive)
Nc1nc(Cl)nc2c1ncn2[C@H]1C[C@H](O)[C@@H](CO)O1 [Cladribine] (20 µM),0.964,0.974,1.06,0.893,0.841 (inactive),1.06 (inactive),0.925 (inactive),0.684 (inactive),0.984 (inactive),0.934 (inactive),1.02 (inactive),0.957 (inactive)
O=c1[nH]c(=O)n([C@H]2C[C@H](O)[C@@H](CO)O2)cc1F [Floxuridine] (20 µM),0.467,0.882,0.907,1.41,0.675 (active),0.514 (inactive),0.748 (active),0.593 (active),0.903 (inactive),0.889 (inactive),1.02 (inactive),0.884 (inactive)
O=C1c2c(O)ccc(O)c2C(=O)c2c(NCCNCCO)ccc(NCCNCCO)c21 [Mitoxantrone dihydrochloride] (20 µM),0.733,0.831,1.02,1.24,0.924 (inactive),1.01 (inactive),0.978 (inactive),0.999 (inactive),1.02 (inactive),0.988 (inactive),1.04 (inactive),0.958 (inactive)
CN1[C@@H]2CC[C@H]1C[C@@H](OC(=O)c1c[nH]c3ccccc13)C2 [Tropisetron hydrochloride] (20 µM),1.14,1,1.14,1.08,0.94 (inactive),1.01 (inactive),1.02 (inactive),0.982 (inactive),0.952 (inactive),0.994 (inactive),1.01 (inactive),0.957 (inactive)
CCN1CCCC1CNC(=O)c1cc(S(N)(=O)=O)ccc1OC (stereo not drawn) [Sulpiride] (20 µM),0.968,1,0.981,1.18,1.05 (inactive),0.949 (inactive),1.03 (inactive),0.997 (inactive),1.02 (inactive),1.03 (inactive),0.991 (inactive),1.06 (inactive)
COc1ccccc1OCC(O)CN1CCN(CC(=O)Nc2c(C)cccc2C)CC1 (stereo not drawn) [Ranolazine] (20 µM),1.13,1.01,1.13,0.994,0.957 (inactive),1.03 (inactive),1.03 (inactive),0.997 (inactive),1.01 (inactive),1.01 (inactive),1.01 (inactive),1.06 (inactive)
C[N+](C)(CCOc1ccccc1)Cc1ccccc1.O=C([O-])c1cc2ccccc2cc1O [Bephenium hydroxynaphthoate] (20 µM),0.816,0.99,0.976,0.995,1.04 (inactive),1.16 (inactive),1.04 (inactive),0.854 (inactive),0.99 (inactive),1.51 (active),0.992 (inactive),1.06 (inactive)
Cc1ccccc1N1C(=O)c2cc(S(N)(=O)=O)c(Cl)cc2NC1C (stereo not drawn) [Metolazone] (20 µM),1.14,0.984,1.02,1.07,1.04 (inactive),0.993 (inactive),1.03 (inactive),1.02 (inactive),0.995 (inactive),0.977 (inactive),0.993 (inactive),1.04 (inactive)
COC(=O)[C@@H]1[C@H]2C[C@H]3c4[nH]c5ccccc5c4CCN3C[C@@H]2CC[C@@H]1O [Yohimbine hydrochloride] (20 µM),1.02,1.06,1.04,0.793,0.982 (inactive),1.03 (inactive),1.01 (inactive),1.05 (inactive),1.01 (inactive),0.989 (inactive),1.02 (inactive),1.01 (inactive)
CC(=O)CC(c1ccccc1)c1c(O)c2ccccc2oc1=O (stereo not drawn) (20 µM),1.05,0.981,1,1.15,1.01 (inactive),0.979 (inactive),0.984 (inactive),1.01 (inactive),1 (inactive),0.995 (inactive),0.99 (inactive),0.99 (inactive)
CCOC(=O)O[C@]1(C(=O)COC(=O)CC)CC[C@H]2[C@@H]3CCC4=CC(=O)C=C[C@]4(C)[C@H]3[C@@H](O)C[C@@]21C [Prednicarbate] (20 µM),1.04,1.09,1.01,0.865,1.02 (inactive),0.97 (inactive),1.2 (inactive),0.941 (inactive),1.03 (inactive),1.01 (inactive),1.12 (inactive),1.41 (inactive)
